This is an account of results in PubChem BioAssay.

Molecules are shown by their SMILES. Activity calls are given as the source filed them.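 How the source made its calls: active means GFP response below 50% of the DMSO control; inconclusive means fewer than 70 events counted for a yeast strain; inactive means the rest.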

One experiment can be described thus: hit retest on RPL19A-GFP reporter strain – cell-based, S. cerevisiae, flow cytometry, cherry picks, mother/daughter gates, confirmation (AID 2270). Conditions: 3 h, at 10 µM, stronger effect = lower value, 100 = same GFP as DMSO wells. (In general: In flow cytometry, cells or beads pass a laser one at a time.)
Turning to `Cc1ccc(/C=C/C(=O)c2ccc([N+](=O)[O-])o2)cc1`, the GFP response vs DMSO is 101% (inactive).
On the same count and under the same terms, the figure for `CCCN1CCc2c(sc(NC(=S)NC(=O)c3ccccc3)c2C#N)C1` is 100% (inactive); for `O=C(CN1CCN(Cc2ccccc2Cl)C1=O)NC1CCCCCCC1` it is 98.2% (inactive); for `O=c1oc(/C=C/c2ccc([N+](=O)[O-])s2)nc2ccccc12` it is 112% (inactive).
With `COc1ccccc1Oc1ccc(S(=O)(=O)N2CCCC2)cc1`, the GFP response vs DMSO is 102% (inactive).
Consider `COc1ccc(C(=O)Nc2c(N)nc[nH]c2=O)cc1`, for which the GFP response vs DMSO is 102% (inactive).
As to `Cc1[nH]n(-c2ncc(-c3ccccc3)s2)c(=O)c1C(c1ccc(Cl)cc1)C(C#N)C#N` (stereo not given), the GFP response vs DMSO is 94.5% (inactive).
For `COc1ccc(-c2cc3cc(C(=O)O)ccn3c2C(=O)c2ccccc2)cc1`, the GFP response vs DMSO was 97% (inactive).
As to `CCOC(=O)c1ccc(NC(=O)CCc2nc(-c3ccc(Cl)cc3)no2)cc1`, the GFP response vs DMSO was 99.4% (inactive).
Same read-out and setting: the figure for `CS(=O)(=O)N1N=C(c2ccco2)CC1c1ccc(Br)cc1` (stereo not given) is 98.4% (inactive); for `O=C(O)c1ccc2c3c(ncnc13)-c1ccccc1C2=O` it is 113% (inactive); for `CCN(CC)C(=O)c1ccc2c3c(cccc13)C(=O)N(CCc1ccc(OC)c(OC)c1)C2=O` it is 98.8% (inactive).
With `Oc1cccc(/C=N/c2c(-c3ccco3)nc3ccccn23)c1`, the GFP response vs DMSO is 96.6% (inactive).
With `O=C(Nc1nccs1)C(c1ccccc1)N1CCCCC1` (stereo not given), the GFP response vs DMSO is 103% (inactive).
With `CCN1/C(=C/c2ccc3cc(C)ccc3[n+]2CC)Sc2ccc3sccc3c21`, the GFP response vs DMSO was 96.7% (inactive).
Still for that read-out and setting: in the case of `COCCCN(C(=O)c1ccco1)c1nc(-c2cc(OC)ccc2OC)cs1` it was 95.8% (inactive); in that of `O=C1[C@@H]2C3C=CC(O3)[C@@H]2C(=O)N1c1ccccc1`, 101% (inactive).
Turning to `CCOC(=O)C1CCCN(c2nc3c(C)cccn3c(=O)c2/C=C(\C#N)C(=O)NCc2ccco2)C1` (stereo not given), the GFP response vs DMSO is 102% (inactive).
With `CCOC(=O)/C=C1\SCC(=O)N1Cc1nnc(-c2ccccc2Br)o1`, the GFP response vs DMSO is 96.2% (inactive).
On to `O=C(Nc1c2c(nn1-c1ccccc1)CS(=O)C2)c1ccco1` (stereo not given), for which the GFP response vs DMSO is 96.5% (inactive).
The same measure, in the same setting: the figure for `CCn1c(=O)c(C(=O)NCCc2ccccc2)c(O)c2ccccc21` is 98.5% (inactive); for `CN1CCN(C(c2ccc(C(F)(F)F)cc2)c2ccc3cccnc3c2O)CC1` (stereo not given) it is 93.6% (inactive).
`COc1ccc(C2N(c3ccc(Cl)cc3)N=C(C(C)=O)N(C)N2C(C)=O)cc1` (stereo not given): the GFP response vs DMSO was 100% (inactive).
As to `COC(=O)CCS(=O)(=O)c1nc(-c2ccccc2)cc(C(F)(F)F)n1`, the GFP response vs DMSO was 100% (inactive).
Take `CCc1ccc(OCC(=O)NNC(=S)NC(=O)C2CC2)c(Br)c1`: the GFP response vs DMSO is 82.8% (inactive).
On to `Cc1cccc(Cn2cc(/C=C/[N+](=O)[O-])c3ccccc32)c1`, for which the GFP response vs DMSO is 106% (inactive).
On to `CCc1ccc2c(c1)C1(NN=C(c3cccc4ccccc34)S1)C(=O)N2` (stereo not given), for which the GFP response vs DMSO was 96% (inactive).
The same measure, in the same setting: in the case of `N#C/C(=C\c1c(N2CCCCCC2)nc2ccccn2c1=O)C(=O)NCc1ccco1` it was 96% (inactive); in that of `CCOC(=O)C(=CNNc1ccccc1)C(=O)OCC`, 106% (inactive).
Regarding `O=C(O)Cn1cc(/C=C/[N+](=O)[O-])c2ccccc21`, the GFP response vs DMSO is 97.6% (inactive).
On to `N#C/C(C(=O)Nc1ccc(Cl)cc1)=C(/S)Nc1ccccc1`, for which the GFP response vs DMSO is 98.8% (inactive).
Take `CCCc1[nH]nc2c1C(c1ccc(OC)c(Cn3nnc4ccccc43)c1)C(C#N)=C(N)O2` (stereo not given): the GFP response vs DMSO is 98% (inactive).
Consider `COc1ccc(-c2csc(Nc3ncccc3C)n2)cc1`, for which the GFP response vs DMSO was 95.6% (inactive).
Still for that read-out and setting: the figure for `Cc1ccccc1C(=O)NNC(=S)NC(=O)c1ccc(Cl)cc1Cl` is 104% (inactive); for `O=C(NC(c1ccccc1)C(Cl)Cl)c1ccccc1` (stereo not given) it is 94.7% (inactive); for `Cc1ccc2nc(Cl)c3nnnn3c2c1` it is 66.6% (inactive).
Consider `CN1C(=O)c2cccc3c(Cl)ccc(c23)C1=O`, for which the GFP response vs DMSO was 97.8% (inactive).
Take `Cc1nc2c(-c3ccc(F)cc3)cnn2c(N)c1-c1ccccc1`: the GFP response vs DMSO is 99.6% (inactive).
Same read-out and setting: in the case of `COc1ccc(C2CC(c3c(-c4ccccc4)c4cc(Cl)ccc4[nH]c3=O)=NN2S(C)(=O)=O)cc1` (stereo not given) it was 100% (inactive); in that of `O=C(N/N=C\c1ccc(F)cc1)c1cc(OCC(F)(F)F)ccc1OCC(F)(F)F`, 99.1% (inactive).

The experiment is the same for the next values; noted with them: 3 h, measured here: daughter cell gate, at 10 µM, stronger effect = lower value, 100 = same GFP as DMSO wells.
For `Cc1ccc(/C=C/C(=O)c2ccc([N+](=O)[O-])o2)cc1`, the GFP response vs DMSO worked out at 107%.
The compound `CCCN1CCc2c(sc(NC(=S)NC(=O)c3ccccc3)c2C#N)C1` had a GFP response vs DMSO of 99.6%.
With `O=C(CN1CCN(Cc2ccccc2Cl)C1=O)NC1CCCCCCC1`, the GFP response vs DMSO is 98.6%.
`O=c1oc(/C=C/c2ccc([N+](=O)[O-])s2)nc2ccccc12` came in with a GFP response vs DMSO of 113%.
Compound `COc1ccccc1Oc1ccc(S(=O)(=O)N2CCCC2)cc1` showed a GFP response vs DMSO of 100%.
Still for that read-out and setting: in the case of `COc1ccc(C(=O)Nc2c(N)nc[nH]c2=O)cc1` it was 99.3%; in that of `Cc1[nH]n(-c2ncc(-c3ccccc3)s2)c(=O)c1C(c1ccc(Cl)cc1)C(C#N)C#N` (stereo not given), 98.1%; in that of `COc1ccc(-c2cc3cc(C(=O)O)ccn3c2C(=O)c2ccccc2)cc1`, 95.6%.
Same read-out and setting: the figure for `CCOC(=O)c1ccc(NC(=O)CCc2nc(-c3ccc(Cl)cc3)no2)cc1` is 100%.
Turning to `CS(=O)(=O)N1N=C(c2ccco2)CC1c1ccc(Br)cc1` (stereo not given), the GFP response vs DMSO is 98.1%.
In the case of `O=C(O)c1ccc2c3c(ncnc13)-c1ccccc1C2=O`, the GFP response vs DMSO was 95.3%.
Compound `CCN(CC)C(=O)c1ccc2c3c(cccc13)C(=O)N(CCc1ccc(OC)c(OC)c1)C2=O` gave a GFP response vs DMSO of 99.3%.
As to `Oc1cccc(/C=N/c2c(-c3ccco3)nc3ccccn23)c1`, the GFP response vs DMSO is 96.2%.
Compound `O=C(Nc1nccs1)C(c1ccccc1)N1CCCCC1` (stereo not given) returned a GFP response vs DMSO of 100%.
In the case of `CCN1/C(=C/c2ccc3cc(C)ccc3[n+]2CC)Sc2ccc3sccc3c21`, the GFP response vs DMSO was determined as 74.3%.
`COCCCN(C(=O)c1ccco1)c1nc(-c2cc(OC)ccc2OC)cs1` gave a GFP response vs DMSO of 96.4%.
On the same count and under the same terms, in the case of `O=C1[C@@H]2C3C=CC(O3)[C@@H]2C(=O)N1c1ccccc1` it was 102%.
The compound `CCOC(=O)C1CCCN(c2nc3c(C)cccn3c(=O)c2/C=C(\C#N)C(=O)NCc2ccco2)C1` (stereo not given) showed a GFP response vs DMSO of 101%.
Still for that read-out and setting: the figure for `CCOC(=O)/C=C1\SCC(=O)N1Cc1nnc(-c2ccccc2Br)o1` is 97.6%.
The same measure, in the same setting: in the case of `O=C(Nc1c2c(nn1-c1ccccc1)CS(=O)C2)c1ccco1` (stereo not given) it was 97.3%; in that of `CCn1c(=O)c(C(=O)NCCc2ccccc2)c(O)c2ccccc21`, 99.8%; in that of `CN1CCN(C(c2ccc(C(F)(F)F)cc2)c2ccc3cccnc3c2O)CC1` (stereo not given), 87.3%.
For `COc1ccc(C2N(c3ccc(Cl)cc3)N=C(C(C)=O)N(C)N2C(C)=O)cc1` (stereo not given), the GFP response vs DMSO turned out to be 99.6%.
`COC(=O)CCS(=O)(=O)c1nc(-c2ccccc2)cc(C(F)(F)F)n1`: the GFP response vs DMSO was 102%.
The same measure, in the same setting: in the case of `CCc1ccc(OCC(=O)NNC(=S)NC(=O)C2CC2)c(Br)c1` it was 97.6%.
On the same count and under the same terms, in the case of `Cc1cccc(Cn2cc(/C=C/[N+](=O)[O-])c3ccccc32)c1` it was 103%.
In the case of `CCc1ccc2c(c1)C1(NN=C(c3cccc4ccccc34)S1)C(=O)N2` (stereo not given), the GFP response vs DMSO amounted to 96.7%.
Take `N#C/C(=C\c1c(N2CCCCCC2)nc2ccccn2c1=O)C(=O)NCc1ccco1`: the GFP response vs DMSO was found to be 97.9%.
In turn, `CCOC(=O)C(=CNNc1ccccc1)C(=O)OCC` returned a GFP response vs DMSO of 105%.
Compound `O=C(O)Cn1cc(/C=C/[N+](=O)[O-])c2ccccc21` had a GFP response vs DMSO of 98.4%.
Turning to `N#C/C(C(=O)Nc1ccc(Cl)cc1)=C(/S)Nc1ccccc1`, the GFP response vs DMSO was 98.9%.
`CCCc1[nH]nc2c1C(c1ccc(OC)c(Cn3nnc4ccccc43)c1)C(C#N)=C(N)O2` (stereo not given) showed a GFP response vs DMSO of 98.6%.
On to `COc1ccc(-c2csc(Nc3ncccc3C)n2)cc1`, for which the GFP response vs DMSO came out at 92.1%.
The same measure, in the same setting: the figure for `Cc1ccccc1C(=O)NNC(=S)NC(=O)c1ccc(Cl)cc1Cl` is 105%; for `O=C(NC(c1ccccc1)C(Cl)Cl)c1ccccc1` (stereo not given) it is 98.4%.
Turning to `Cc1ccc2nc(Cl)c3nnnn3c2c1`, the GFP response vs DMSO was 58.4%.
For `CN1C(=O)c2cccc3c(Cl)ccc(c23)C1=O`, the GFP response vs DMSO turned out to be 95.7%.
For the compound `Cc1nc2c(-c3ccc(F)cc3)cnn2c(N)c1-c1ccccc1`, the GFP response vs DMSO turned out to be 97.9%.
`COc1ccc(C2CC(c3c(-c4ccccc4)c4cc(Cl)ccc4[nH]c3=O)=NN2S(C)(=O)=O)cc1` (stereo not given) showed a GFP response vs DMSO of 99.1%.
With `O=C(N/N=C\c1ccc(F)cc1)c1cc(OCC(F)(F)F)ccc1OCC(F)(F)F`, the GFP response vs DMSO was 99.3%.
